Measured values from the supplement of paper PMC6555819.

Legend:
Assay in all cases: PBM binding z-score (relative to random genomic background probes); higher = stronger binding; sequences stand for … in GC…GCGATTGACAGCGTAGAATGAAGG
[1] = tested on: PPARg:RXRa DBDmut IVT, anti-RXR (DBD mutation: RXRa K156A/R161A, NR concentration 270 nM, RXRa partner concentration 90 nM)
Outline: (§1)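 For binding z-scores, the reference was random background probes on custom Agilent 4×180K protein-binding microarrays. These arrays were incubated 1 h with ligand-free nuclear receptor dimers in PBS pH 7.4, 2% milk, 0.02% Triton X-100, 1 mM DTT, 0.2 mg/mL BSA and 0.4 mg/ml salmon testes DNA. Fluorescence was scanned after antibody detection of each partner (one per run) and regression-normalized.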

[2] = tested on: PPARg:RXRa IVT, anti-PPARg (NR concentration 270 nM, RXRa partner concentration 90 nM)
Outline: as §1

[3] = tested on: PPARg DBDmut:RXRa IVT, anti-PPARg (DBD mutation: PPARg1 K132A/R137A, NR concentration 270 nM, RXRa partner concentration 90 nM)
Outline: as §1

[4] = tested on: PPARg DBDmut IVT, anti-PPARg (DBD mutation: PPARg1 K132A/R137A, NR concentration 270 nM)
Outline: as §1

[5] = tested on: PPARg homodimer (NR concentration 180 nM)
Outline: as §1

[6] = tested on: PXR:RXRa (NR concentration 270 nM, RXRa partner concentration 90 nM)
Outline: as §1

[7] = tested on: PXR homodimer (NR concentration 270 nM)
Outline: as §1

[8] = tested on: RARa:RXR (NR concentration 270 nM, RXRa partner concentration 90 nM)
Outline: as §1

[9] = tested on: RARa homodimer (NR concentration 270 nM)
Outline: as §1

[10] = tested on: RARb:RXRa (NR concentration 270 nM, RXRa partner concentration 90 nM)
Outline: as §1

[11] = tested on: RARb homodimer (NR concentration 270 nM)
Outline: as §1

[12] = tested on: RARg:RXRa (NR concentration 270 nM, RXRa partner concentration 90 nM)
Outline: as §1

[13] = tested on: RARg homodimer (NR concentration 270 nM)
Outline: as §1

[14] = tested on: RXRa DBDmut IVT, anti-RXR (DBD mutation: RXRa K156A/R161A, NR concentration 90 nM)
Outline: as §1

[15] = tested on: RXRa homodimer (NR concentration 180 nM)
Outline: as §1

[16] = tested on: THRa:RXRa (NR concentration 90 nM, RXRa partner concentration 90 nM)
Outline: as §1

[17] = tested on: THRa homodimer (NR concentration 90 nM)
Outline: as §1

[18] = tested on: VDR:RXRa (NR concentration 270 nM, RXRa partner concentration 90 nM)
Outline: as §1

[19] = tested on: VDR homodimer (NR concentration 270 nM)
Outline: as §1

Row | Sequence | PBM binding z-score [1] | PBM binding z-score [2] | PBM binding z-score [3] | PBM binding z-score [4] | PBM binding z-score [5] | PBM binding z-score [6] | PBM binding z-score [7] | PBM binding z-score [8] | PBM binding z-score [9] | PBM binding z-score [10] | PBM binding z-score [11] | PBM binding z-score [12] | PBM binding z-score [13] | PBM binding z-score [14] | PBM binding z-score [15] | PBM binding z-score [16] | PBM binding z-score [17] | PBM binding z-score [18] | PBM binding z-score [19]
1 | CCTATTAGTTGACCATAAGGGGAACCGAAGCTCG | 0.601 | 0.106 | 0.62 | 0.755 | 1.54 | 0.541 | 0.854 | 0.248 | 2.37 | 0.582 | 0.9 | 0.438 | 0.565 | 0.467 | 0.236 | 0.633 | 0.694 | 0.632 | 0.895
2 | TCTCGGAGGACACGACGGTCAGAGCTTTCCAGAG | 1.2 | 0.00965 | -1.14 | -0.952 | -0.596 | -0.328 | -0.626 | -0.317 | -0.599 | 1.91 | 1.53 | 0.617 | 1.65 | 0.193 | 0.0986 | 1.33 | 0.161 | -0.164 | -0.222
3 | ATCGAAAGGTCGAGGTGAGGATAGAGAAAGGGAA | 0.551 | 2.41 | 1.29 | 0.836 | 1.63 | 2.46 | 0.644 | 3.16 | 0.718 | 4.06 | 3.07 | 4.35 | 4.28 | 0.642 | 4.31 | 3.87 | 1.64 | 2.63 | 0.466
4 | ACCGAAAGGTCGTGAGGTGAGTATACAGAAAGGC | 0.638 | 2.23 | 0.794 | 0.846 | 1.51 | 3.29 | -0.242 | 4.22 | 0.0801 | 4 | 2.84 | 4.64 | 4.01 | 1.74 | 5.25 | 3.48 | 1.28 | 3.62 | 0.625
5 | CAAACTAGGTCATTGACAGGACAGTGAATAGTAA | 8.37 | 8.3 | 2.39 | 1.76 | 2.3 | 1.73 | 0.252 | 2.35 | 0.262 | 3.75 | 2.83 | 4.74 | 4.67 | 2.28 | 2.89 | 2.91 | 1.01 | 2.42 | 1.51
6 | GCAGACAGGTGAAACCCAGGTAACTCAGGGTGGC | 0.362 | 0.476 | -0.384 | -0.363 | -0.871 | -0.19 | -0.863 | 0.261 | -1.14 | 0.645 | 0.254 | 0.543 | 0.3 | -0.915 | 0.749 | 2.18 | 0.116 | -0.302 | -0.563
7 | CCGACTGGGGCAAAGGTTACCTTACTCAGTACGA | 5 | 5.64 | 0.278 | -0.11 | 1.61 | 2.22 | -0.485 | 3.41 | -0.487 | 2.19 | 2.02 | 3.15 | 1.62 | 0.0718 | 3.54 | 2.12 | 0.802 | 1.21 | -0.495
8 | CGTCCAAGGCCAGCAGGTCAGTGAAAGCGACGTG | 0.153 | -0.0441 | -0.768 | -0.983 | 0.0229 | 0.29 | -0.389 | 0.692 | -1.23 | 2.36 | 2.34 | 1.85 | 2 | -0.479 | 0.648 | 1.3 | 0.193 | -0.178 | -0.465
9 | GCGACTGGGGCATCAGCAGGTTACCATAACTTAA | 3.62 | 3.27 | 0.296 | -0.965 | 0.771 | -0.0761 | -0.654 | 0.57 | -0.145 | 0.697 | 0.856 | 0.955 | 0.455 | -0.108 | 0.462 | 1.09 | -0.0496 | 0.0367 | -0.398
10 | CCTCGGAGTACAACAGGAGGTCAGAGCTGCCAGA | 0.161 | 0.257 | -0.9 | -1.14 | 1.18 | 2.19 | 0.607 | 2.23 | 0.843 | 2.06 | 2.99 | 3.01 | 2.39 | 1.27 | 1.86 | 2.16 | 0.436 | 2.09 | 1.47
11 | GCGACTGAGGCATCAGCAGGTTACCATAACTTAA | -0.328 | -0.559 | -1.15 | -0.218 | -0.486 | -0.397 | -0.552 | 0.102 | -0.596 | -0.298 | -0.000366 | -0.216 | -0.35 | -0.168 | -0.0735 | 0.371 | -0.148 | -0.37 | -0.64
12 | TGTATGAGGTTATAAGATCAGGGAACGTTGCAAA | 0.0132 | 0.98 | 0.426 | 0.745 | 0.994 | 1.1 | -0.0169 | 1.62 | 0.679 | 1.47 | 0.472 | 1.82 | 1.46 | 1.02 | 1.85 | 2.08 | 0.546 | 1.26 | 0.837
13 | ACTTACGGGTCACCGAGGTTATAGCACGCGTATA | 4.12 | 5.23 | 2.17 | 1.98 | 3.07 | 5.54 | 3.25 | 6.06 | 1.56 | 4.67 | 4.01 | 6.34 | 5.96 | 2.78 | 7.33 | 4.24 | 1.45 | 7.82 | 4.59
14 | ATTACAGGGTCATCGTAGGCCAGAGTACGCACAG | 2.45 | 4.43 | 2.06 | 2.49 | 4.05 | 5.5 | 1.66 | 5.52 | 1.45 | 4.45 | 3.91 | 5.86 | 5.41 | 3.6 | 6.79 | 4.86 | 1.78 | 5.39 | 3.83
15 | CCTTACGGGTCACTGACACGTTATAGCATTTGGA | 3.57 | 3.64 | 1.42 | 0.499 | 1.94 | 3.1 | 0.171 | 3.98 | 0.948 | 3.99 | 2.9 | 4.76 | 4.47 | 2.05 | 4.94 | 2.5 | 0.436 | 3.23 | 0.844
